Values joined by “and” are separate entries in the source; they are usually repeats but may differ in a detail not shown here. Identical values can stand only once. Records with an inconclusive call do not appear. Entries that show only a call come without a potency. Active and inactive are the calls of the source. Calls come from the whole dose curve.
Legend:
[1] = Cytotoxicity counterscreen for inhibitors of SARS-CoV-2 cell entry (AID 1645845); note: nearly all actives have a fitted effect of over 50% in size
Method in brief: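 HEK293-ACE2 cells (Expi293F stably expressing human ACE2) seeded overnight, then compound for 1 h plus 48 h at 37C. Viability as ATP content by luminescence; normalized to wells with cells and media-only wells.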

[2] = Primary qHTS to identify inhibitors of SARS-CoV-2 cell entry (AID 1645846); settings: activity change, negative = inhibition: at 57.1 µM (top of the series) unless noted; note: nearly all actives have a fitted effect of over 45% in size
Method in brief: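 Entry measured by luciferase signal 48 h after adding SARS-CoV-2-S pseudotyped MLV particles to HEK293-ACE2 cells preincubated 1 h with compounds. Normalisation: bald particles and spike particles.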

| SMILES | Potency [1] | Potency [2] | activity change, negative = inhibition [2] | activity change, negative = cytotoxicity [1] |
| --- | --- | --- | --- | --- |
| Cc1ccccc1OCC(O)CO (configuration not stated) | inactive | inactive |  |  |
| CC(=O)NS(=O)(=O)c1ccc(N)cc1 | inactive | inactive |  |  |
| CN(C)C(=O)COC(=O)Cc1ccc(OC(=O)c2ccc(N=C(N)N)cc2)cc1 | inactive |  | -4.53% and -0.733% |  |
| CC(=O)Nc1c(I)cc(I)c(C(=O)O)c1I | inactive | inactive |  |  |
| CCn1cc(C(=O)O)c(=O)c2cnc(N3CCCC3)nc21 |  |  | 0.588% [at 11.3 µM] | 1.65% [at 11.3 µM] (inactive) |
| O=C(OCC1(COC(=O)c2cccnc2)CCCC(COC(=O)c2cccnc2)(COC(=O)c2cccnc2)C1O)c1cccnc1 | inactive |  | -30.1% |  |
| C[N+]1(C)CCCC(OC(=O)C(O)(c2ccccc2)c2ccccc2)C1 (configuration not stated) | inactive |  | -26.9% |  |
| C[C@H]1O[C@@H](n2cc(F)c(=O)[nH]c2=O)[C@H](O)[C@@H]1O | inactive |  | -10.7% and -12.7% |  |
| Nc1ccc(C(=O)O)cc1 | inactive | inactive |  |  |
| Cc1cc(O)cc2c1O[C@](C)(CCC[C@H](C)CCC[C@H](C)CCCC(C)C)CC2 | inactive | inactive |  |  |
| c1ccc2sc(SSc3nc4ccccc4s3)nc2c1 | inactive | inactive |  |  |
| COc1ccc2cc([C@H](C)C(=O)O)ccc2c1 | inactive | inactive |  |  |
| CCN1CCC[C@H]1CNC(=O)c1cc(S(N)(=O)=O)ccc1OC | inactive | inactive |  |  |
| CN=C(NC#N)NCCSCc1nc[nH]c1C | inactive |  | 4.18% |  |
| CCCCC(O)/C=C(C)/C=C/C=C/C(=O)N1CCCC1=O (configuration not stated) | inactive |  | -3.29% |  |
| NCc1ccc(S(N)(=O)=O)cc1 | inactive | inactive |  |  |
| Cc1noc(NS(=O)(=O)c2ccc(N)cc2)c1C | inactive |  | -11.7% |  |
| O=C1c2c(O)cccc2Cc2cccc(O)c21 | inactive | inactive |  |  |
| CCOc1ccc(NC(=O)CC(C)O)cc1 (configuration not stated) | inactive |  | -25.9% |  |
| CCC(C(=O)NC(=O)NC(C)=O)c1ccccc1 (configuration not stated) | inactive | inactive |  |  |
| COc1ccc(C2C(=O)c3ccccc3C2=O)cc1 | inactive | inactive |  |  |
| Cc1oc(=O)oc1COC(=O)[C@@H]1N2C(=O)[C@@H](NC(=O)[C@H](N)c3ccccc3)[C@H]2SC1(C)C | inactive | inactive |  |  |
| O=C(OOC(=O)c1ccccc1)c1ccccc1 | inactive | inactive |  |  |

| SMILES | Potency [1] | Potency [2] | activity change, negative = inhibition [2] | activity change, negative = cytotoxicity [1] |
| --- | --- | --- | --- | --- |
| COC(=O)CCCCC(CCSS/C(CCO)=C(\C)N(C=O)Cc1cnc(C)nc1N)SC(C)=O (configuration not stated) | inactive | inactive |  |  |
| CO[C@@]1(NC(=O)Cc2cccs2)C(=O)N2C(C(=O)O)=C(COC(N)=O)CS[C@@H]21 | inactive | inactive |  |  |
| CCOC(=O)Oc1ccc(CCNC(=O)[C@H](CCSC)NC(C)=O)cc1OC(=O)OCC | inactive | inactive |  |  |
| CCOC(=O)C1=C(C)NC(C)=C(C(=O)OC)C1c1cccc([N+](=O)[O-])c1 (configuration not stated) | inactive | inactive |  |  |
| CC[C@H](C)[C@H](N)C(=O)O | inactive | inactive |  |  |
| CC(C)COC(=O)c1ccc(N)cc1 | inactive | inactive |  |  |
| Cc1ccccc1N1CCN(CCc2nnc3n2CCCC3)CC1 | inactive | inactive |  |  |
| CC(C)(Sc1cc(C(C)(C)C)c(O)c(C(C)(C)C)c1)Sc1cc(C(C)(C)C)c(O)c(C(C)(C)C)c1 | inactive | inactive |  |  |
| COc1ccc(C(=O)c2ccccc2)c(O)c1 | inactive | inactive |  |  |
| CC(=O)Nc1ccccc1 | inactive |  | 4.61% |  |
| NC(CS)C(=O)O (configuration not stated) | inactive |  | -4.89% |  |
| CCS(=O)(=O)CCn1c([N+](=O)[O-])cnc1C | inactive | inactive |  |  |
| CN[C@@H]1[C@H](O)[C@H](NC)[C@H]2O[C@@]3(O)C(=O)C[C@@H](C)O[C@H]3O[C@@H]2[C@H]1O | inactive | inactive |  |  |
| CN(C)CCN(Cc1ccsc1)c1ccccn1 | inactive |  | -8.15% |  |
| CCCCN(CCCC)CCCOC(=O)c1ccc(N)cc1 | inactive |  | -17.6% |  |
| Cc1cc(C)c(NC(=O)CN(CC(=O)O)CC(=O)O)c(C)c1Br | inactive |  | -26.2% |  |
| O=C(O)[C@@H](O)[C@H](O)[C@H](O)[C@@H](O)C(=O)O | inactive |  | -0.518% |  |
| CC(C)(CO)[C@@H](O)C(=O)NCCCO | inactive | inactive |  |  |
| NC(=O)NC1NC(=O)NC1=O (configuration not stated) | inactive | inactive |  |  |
| NC(=O)c1ccccc1O | inactive |  | 1.57% |  |
| O=C(O)c1cc(N=Nc2ccc(O)c(C(=O)O)c2)ccc1O | inactive |  | -12.7% |  |
| CCCCCCCCCCC[C@@H](C[C@@H]1OC(=O)[C@H]1CCCCCC)OC(=O)[C@H](CC(C)C)NC=O | inactive |  | 0.353% |  |
| NCC(=O)CCC(=O)O | inactive |  | -19.8% |  |
